# Sampled rows, rich in hits. Any-hit rate of the full collection: about 4.2%.
# Mtb FBA inh = inhibitors of M. tuberculosis fructose-bisphosphate aldolase. purified M. tuberculosis FBA, fluorescence read-out. inhibition, % at 1 µM. 360,000 compounds, 2.3% hits. AID 588726; in the data active = inhibition above about 27%
# RecA intein inh = Mtb RecA intein splicing inhibition | P9WHJ3 | 290,000 compounds, 0.75% hits | cell-free RecA intein splicing, fluorescence | inhibition, % (concentration not given with the values); in the data active = inhibition above about 30%
# CCHFV vOTU inh = CCHFV vOTU protease inhibition; Pep-AMC fluorescence; inhibition, % at 11.5 µM; 370,000 compounds, 0.55% hits; AID 651958
# GDH-TPI counter = counter-screen for M. tuberculosis FBA inhibitors: GDH-TPI coupled enzymes; GDH-TPI coupled enzyme counterscreen, NADH absorbance; inhibition, % at 4.8 µM; 360,000 compounds, 1.2% hits; AID 588335
# Mtb betalactam = beta-lactam sensitization of Mtb H37Rv | M. tuberculosis H37Rv growth with meropenem, percent inhibition | inhibition, % at 25 µM | 330,000 compounds, 0.27% hits; call rule not given here;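 also: growth measured after seven days incubation then overnight dye step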
# Hits are given with their value; n = inactive; u = inconclusive; x = no result given; + = active, no number. Rule as the data show it, unless noted: active = inhibition above about 30%; inactive = the rest.
SMILES,Mtb FBA inh,RecA intein inh,CCHFV vOTU inh,GDH-TPI counter,Mtb betalactam
Nc1nc2ncccc2cc1C(=O)NC1CC1,x,x,n,x,x
CCOC(=O)Cc1[nH]nc2c1C(Cc1ccccc1)C(C#N)=C(N)O2 (stereo not given),n,n,n,n,n
CCOC(=O)c1sc(=S)n(-c2ccccc2Cl)c1C,n,n,n,39,n
Cc1nn2c(-c3ccccc3)ccnc2c1-c1ccccc1,n,n,n,n,n
O=C(O)c1ccc(N/N=C/c2ccc(F)c(F)c2)cc1,n,n,n,58,n
C/C(=N\Nc1ccc(Cl)c(C(=O)O)c1)c1ccc(N2CCOCC2)cc1,n,n,n,31,n
Cc1noc(C)c1NC(=O)Nc1ccc2c(c1)C(=O)N(C)[C@H]1CC[C@H](CC(=O)NCc3ccc(Cl)cc3)O[C@@H]1CO2,x,x,n,x,x
COn1c(-c2ccccc2)nc2c1CCc1c-2no[n+]1[O-],n,n,n,n,n
O=C(C(=O)N1CCC(CNC(=O)c2ccccc2F)CC1)c1cc2ccccc2o1,x,x,n,x,x
Cc1c(CCO)c(=O)n2c([nH]c3ccccc32)c1C#N,+,n,n,n,n
CN(C)S(=O)(=O)c1ccc(C(=O)Nc2nnc(-c3cccs3)o2)cc1,n,x,n,n,n
CCOC(=O)c1sc(=S)n(C)c1NC(=O)c1ccccc1Cl,n,n,n,40,n
C=CCN(CC#Cc1ccccc1)CC1CC1,x,x,n,x,x
O=C(O)c1cc(N/N=C/c2ccc(N3CCOCC3)s2)ccc1Cl,n,n,31,n,n
COc1cccc(C(=O)n2ccc3ccc(-c4ccc5ccn(Cc6ccc(C#N)cc6)c5c4)cc32)c1,x,x,n,x,x
Cc1cc(NC(=O)c2ccc(NS(=O)(=O)c3ccc(C)c(C)c3)cc2)no1,x,x,n,x,x
CC(=O)N1CCCN(C(=O)C2CCN(c3ncnc4c3sc3cccc(F)c34)CC2)CC1,x,x,n,x,x
COC1=C(Nc2ccc(OC)cc2)C(=O)C(OC)=C(Nc2ccc(OC)cc2)C1=O,n,x,n,n,x
Cc1cc(=O)oc2c3c(cc(OCC(=O)NCC(=O)O)c12)OC(C)(C)CC3,+,n,n,n,n
CCOC(=O)[C@]12CCCC3=C1N(CCC3)C(=O)[C@@H](CC(=O)NCCCN1CCCC1=O)C2,x,x,n,x,x
COc1cc(/C=N/NC(=O)C2C3CCCCC32C)cc(Br)c1O (stereo not given),n,n,n,50.7,n
CCCOc1ccc(C2C(=O)N(C3CCCCC3)CC(=O)N2CCC)cc1OC (stereo not given),31,n,n,n,n
COc1ccc2nc(-c3cccc(N)c3)[nH]c2c1,176.8,n,n,n,n
CCOC(=O)/C(C#N)=C1/SC(C)C(=O)N1c1ccc(Br)cc1 (stereo not given),n,31.7,n,n,n
COc1ccc(/C=N/Nc2cc(C)nc3ccc(OC)cc23)c(OC)c1,144.3,n,n,n,n
SMILES,Mtb FBA inh,RecA intein inh,CCHFV vOTU inh,GDH-TPI counter,Mtb betalactam
COc1cc2c(cc1OC)-c1cc(OCc3ccccc3Cl)nc(=O)n1CC2,99,n,n,n,u
CS(=O)(=O)Nc1ccc(-c2cn3cccnc3n2)cc1,115,n,n,n,n
Cc1cc2nc(/C=C/c3cccnc3)[nH]c2cc1C,+,n,n,45,n
CCN1CCN(Cc2ccc(NC(=O)c3ccc(C)c(NC(=O)c4nccn4C)c3)cc2C(F)(F)F)CC1,n,n,n,n,n
C=CCN1[C@H](Cc2ccccc2)COc2cc(F)ccc2S1(=O)=O,x,x,n,x,x
COc1ccc(-c2cnnc(N/N=C/c3ccc(O)c(OC)c3)n2)cc1,n,n,n,55,n
Cn1c(CN2CCN(CCO)CC2)c(C#N)c2ccccc21,n,n,n,31,n
Cc1cc(/C=C2\NC(=O)NC2=O)c(C)n1-c1cccnc1,n,x,n,44.8,n
COc1ccc(S[C@]2(C(=O)N3CCOCC3)CC(=O)N(P(=O)(OC)OC)[C@@H]2c2ccc(OC)cc2)cc1,x,x,n,x,x
C[n+]1ccc(-c2ccccc2)c2ccccc21,142.7,n,n,n,n
CC(COc1ccc(Br)cc1)CN1CCC(C(O)(c2ccccc2)c2ccccc2)CC1 (stereo not given),x,x,n,x,x
Cc1cc2nc(-c3ccc[nH]c3=O)[nH]c2cc1C,+,n,n,n,n
CCc1[nH]nc(C(=O)N2CCCC(C(=O)c3cccc(OC(C)C)c3)C2)c1C (stereo not given),163.6,n,n,n,n
Fc1ccc(COc2ccc(C(=S)N3CCCC3)cc2)cc1,n,n,n,n,n
COC(=O)N1C[C@H](O)[C@H](O)C[C@@H]1c1ccccc1Br,x,x,n,x,x
COC(=O)[C@]12C[C@H](CC(=O)NCc3cccs3)C(=O)N(Cc3cccc4ccccc34)C1=C[C@H](COCc1ccccc1)O[C@@H]2C,x,x,n,x,x
O=C(Nc1ccc(Cl)cc1)N1CCOC12CCCCC2,n,x,n,n,n
O=C(c1coc(=O)c(Br)c1)N1CCC(C(O)(c2ccccc2)c2ccccc2)CC1,70,n,n,32,n
COc1ccc(Nc2oc(COc3ccccc3F)nc2C#N)cc1,n,41,n,n,n
Cc1ccc2oc(-c3ccco3)cc(=O)c2c1,123,n,n,31,n
COc1ccc(OC)c2c1sc(=NC(=O)c1ccco1)n2C,n,n,n,33.6,n
COc1ccc2oc3ccc(OC)cc3c(=O)c2c1,48.7,n,n,n,n
CCCc1cc(=O)oc2c3c(cc(OCC(=O)NCc4ccncc4)c12)OC(C)(C)CC3,+,n,n,n,n
CCn1c(=O)c2cc(C(=O)NCc3cccs3)sc2c2ccccc21,n,x,n,n,n
Cc1cccc(NC(=O)/C(=C\c2cccs2)NC(=O)c2ccccc2)c1,n,n,x,34.5,n
SMILES,Mtb FBA inh,RecA intein inh,CCHFV vOTU inh,GDH-TPI counter,Mtb betalactam
Cc1c(C)c2c(OCC(=O)NC3CC3)cc3c(c2oc1=O)CCC(C)(C)O3,+,n,n,n,n
O=C(Oc1ccc(/C=N/Nc2ccccc2)cc1)c1ccccc1,n,n,n,n,n
Cc1c(C)c2c(OCC(=O)N[C@@H](Cc3ccccc3)C(=O)O)cc3c(c2oc1=O)CCC(C)(C)O3,+,n,n,38.2,n
COc1cc(C(=O)N/N=C/c2ccsc2C)cc(OC)c1OC,n,n,n,37,n
Cc1ccccc1CS(=O)(=O)CC(O)CN1CCCC1=O (stereo not given),+,n,n,n,n
Cc1ccc(C(=O)N/N=C/C2=Cc3ccccc3OC2C)cc1 (stereo not given),n,n,n,n,n
Cc1cc(/C=C2\C(=N)N3N=C(CC(=O)N4CCOCC4)SC3=NC2=O)c(C)n1-c1ccccc1,n,n,n,33.6,n
Cn1c(=O)c2cc(NC(=O)Nc3cccnc3)ccc2n1Cc1cccc(C(F)(F)F)c1,114.4,x,n,n,x
Cc1cc2nc(-c3ccc[nH]c3=O)n(Cc3ccccc3F)c2cc1C,n,n,n,n,n
Cc1ccc(C)c(S(=O)(=O)C(C#N)c2nc3ccccc3nc2N2CCCC2)c1 (stereo not given),n,n,n,n,n
COc1cc(C(=O)NNC(=S)NC(=O)/C=C/c2ccccc2)cc(OC)c1OC,n,n,n,43.5,n
Cc1ccc2nc(NC(=S)NC(=O)c3ccco3)sc2c1,n,n,n,n,n
CCCn1c(SC2C(=O)CC(C)(C)CC2=O)nc2c1c(=O)n(C)c(=O)n2C,n,n,n,n,n
C=CCSc1nnc(-c2cccc3ccccc23)o1,n,x,n,n,n
C#CCN1CC(N(C)CCOC(=O)CSc2ccccc2)CS1(=O)=O (stereo not given),x,x,n,x,x
O=c1[nH]cccc1-c1nc2ccccc2n1Cc1ccc(F)cc1,172.5,n,n,n,n
